Experimental findings from PubChem BioAssay AID2284334 (EPA ToxCast) are described below.

Each structure is given as a SMILES string. Records with an inconclusive call do not appear. Activity calls are given as the source filed them. The calls were made as follows: active = hit-call score of the fitted dose curve at least 0.9, where 1 is the maximum; inconclusive = response in the unintended direction; inactive = score below 0.9.

Chain of human Peroxisome Proliferator-activated Receptor alpha (PPARa), PPARA (gene 5465) (Q07869 whole entry, looked up): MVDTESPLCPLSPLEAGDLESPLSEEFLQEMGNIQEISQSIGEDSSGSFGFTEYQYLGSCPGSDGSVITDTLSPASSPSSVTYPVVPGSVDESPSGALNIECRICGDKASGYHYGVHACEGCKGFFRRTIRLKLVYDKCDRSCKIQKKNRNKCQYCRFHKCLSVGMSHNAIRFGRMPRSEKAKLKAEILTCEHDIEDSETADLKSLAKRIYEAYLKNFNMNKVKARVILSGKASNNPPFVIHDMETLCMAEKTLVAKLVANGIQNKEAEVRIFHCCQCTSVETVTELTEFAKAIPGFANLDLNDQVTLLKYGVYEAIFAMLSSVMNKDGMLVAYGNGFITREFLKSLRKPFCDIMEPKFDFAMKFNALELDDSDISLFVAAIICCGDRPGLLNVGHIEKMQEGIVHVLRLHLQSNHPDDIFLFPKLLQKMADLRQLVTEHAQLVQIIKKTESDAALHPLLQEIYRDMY

For the test, the target named is human Peroxisome Proliferator-activated Receptor alpha (PPARa), PPARA (gene 5465) (UniProt Q07869). Description: ATG_hPPARa_EcoTox2: Attagene TRANS-FACTORIAL EcoTox-2 HepG2 Assay for human Peroxisome Proliferator-activated Receptor alpha (PPARa). On the procedure:
ATG_EcoTox2 is a cell-based, multiplexed assay created by modifying the existing Attagene TRANS-FACTORIAL system to include a panel of nuclear receptors from some or all the following species: human (Homo sapiens), african clawed frog (Xenopus laevis), rainbow trout (Oncorhynchus mykiss), japanese medaka (Oryzias latipes), and zebrafish (Danio rerio). The ECOTOX2-FACTORIAL format uses HepG2, a human liver cell line, with measurements taken at 24 hours after chemical dosing in a 24-well plate. ATG_hPPARa_EcoTox2 is one of 29 assay components calculated in the ATG_EcoTox2 assay. It is designed to make measurements of mRNA induction, a form of inducible reporter, as detected with fluorescence intensity signals by Reverse transcription polymerase chain reaction (RT-PCR) and Capillary electrophoresis technology.The assay endpoint ATG_hPPARa_EcoTox2 was analyzed in the positive analysis fitting direction relative to DMSO as the negative control and baseline of activity. Using a type of inducible reporter, measures of mRNA for gain-of-signal activity can be used to understand the reporter gene at the transcription factor-level as they relate to the gene PPARa. Furthermore, this assay endpoint can be referred to as a primary readout, because this assay has produced multiple assay endpoints where this one serves a reporter gene function. To generalize the intended target to other relatable targets, this assay endpoint is annotated to the nuclear receptor intended target family, where the subfamily is non-steroidal.
Human liver HepG2 cells are transiently transfected with multiple reporter transcription units (MRTUs) in 6-well plates using FuGene 6 reagent (Roche; 3 ml FuGene/1 mg DNA). The MRTU constructs are regulated by a cis-regulating element (promoter). Each RTU expresses a GAL4-UAS that regulates the transcription of a nearby target reporter gene sequence. A major difference between the CIS and TRANS system is that in CIS activities of endogenous TFs are measured, whereas the TRANS assay evaluates changes in activities of exogenous, chimeric NR-Gal4 proteins. […] At the end of 24 hour incubation, total RNA was isolated using TriZol reagent (Invitrogen). The isolated RNA is then reverse-transcribed using oligo(dT) primer and Mo-MLV reverse transcriptase (Invitrogen) with DNAse I (Ambion) treatment for 30 min. The one-tenth of the produced cDNA was amplified by PCR using Taq DNA polymerase (Invitrogen) and two reporter sequence-specific primers. The PCR products were fluorescently labeled by primer extension with 6-arboxyfluorescein (6-FAM) 5'-labeled reporter sequence-specific primer (2 min at 95 C, 20 s at 68 C and 10 min at 72 C) and these products were digested with 5U of HpaI (New England Biolabs) for 2h at 37 C. The fragments were purified using Qiaquick PCR columns (Qiagen), analyzed on an ABI 3130xL genetic analyzer (Applied Biosystems) with peak positions identified by using a set of X-rhodamine (ROX)-labeled MapMarker1000 molecular weight standards (BioVentures). The raw capillary electrophoresis data was processed using Attagraph software (Attagene).
What is called AC50 is the midpoint of the concentration-response curve, whichever way the signal moves. Take `CC(C)(Oc1ccc(C2CC2(Cl)Cl)cc1)C(=O)O` (stereo not given): the AC50 is 0.984 µM (active).

Turning to `C[C@@H]1C[C@H]2[C@@H]3CCC4=CC(=O)C=C[C@]4(C)[C@@]3(F)[C@@H](O)C[C@]2(C)[C@@]1(O)C(=O)COP(=O)(O)O`, the compound was classed as inactive.

For `CC(c1cc2ccccc2s1)N(O)C(N)=O` (stereo not given), the outcome was inactive.

`CC(C)(Oc1ccc(Cl)cc1)C(=O)O`: the half-maximal activity concentration (AC50) is 17.1 µM (active).

Turning to `C[C@]12C=CC(=O)C=C1CC[C@@H]1[C@@H]2C(=O)C[C@@]2(C)[C@H]1CC[C@]2(O)C(=O)CO`, the compound was classed as inactive.
